Where a name gives a salt, the structure may show the parent alone. ± gives the standard deviation of the averaged measurements.
Columns and labels:
[1] = test system: Saccharomyces cerevisiae BY4741 SeMeCo community; experiment: mean cell size (pixel area) (pixels); higher = larger cells; settings: 10 µM; 24 h; SM minimal medium
In short: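 Drug was acoustically predosed into 384-well plates to a final 10 µM in SM medium, and each well received 70 µl of Saccharomyces cerevisiae BY4741 diluted to OD600 = 0.3 from an overnight preculture at OD600 = 1.0. This four-plasmid fluorescent community carries one fluorescent marker per plasmid, and each plasmid complements one auxotrophy. After 24 h, the cells were fixed with paraformaldehyde and imaged by automated confocal microscopy, and Harmony analysis yielded mean cell pixel area per well. Each value is averaged over 3 replicates. Same SeMeCo high-content imaging drug screen: Selleck FDA-approved drugs at 10 µM, 24 h in SM medium, 384-well plates, 3 replicates.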

[2] = test system: Saccharomyces cerevisiae BY4741 SeMeCo community; experiment: z-score of prototroph abundance vs DMSO median; higher = larger share of this subpopulation than in DMSO controls; settings: 10 µM; 24 h; SM minimal medium; subpopulation (auxotrophy): Prototroph
In short: (§1)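 A Saccharomyces cerevisiae BY4741 community carried four plasmids, each restoring one auxotrophy and encoding a distinct fluorescent protein. It was pre-grown overnight to OD600 1.0, diluted to 0.3, and 70 µl was added to 384-well plates acoustically predosed with library drugs (10 µM final), then grown 24 h in minimal SM medium. Cells were paraformaldehyde-fixed and imaged by automated confocal microscopy, with single-auxotroph fluorescent strains setting thresholds and autofluorescence correction. Each subpopulation's abundance was scored as a z-score against the vehicle-well median.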

[3] = test system: Saccharomyces cerevisiae BY4741 SeMeCo community; experiment: z-score of subpopulation abundance vs DMSO median, subpopulation auxotrophic for L; higher = larger share of this subpopulation than in DMSO controls; settings: 10 µM; 24 h; SM minimal medium; subpopulation (auxotrophy): L
In short: as §1

[4] = test system: Saccharomyces cerevisiae BY4741 SeMeCo community; experiment: z-score of subpopulation abundance vs DMSO median, subpopulation auxotrophic for U; higher = larger share of this subpopulation than in DMSO controls; settings: 10 µM; 24 h; SM minimal medium; subpopulation (auxotrophy): U
In short: as §1

[5] = test system: Saccharomyces cerevisiae BY4741 SeMeCo community; experiment: z-score of subpopulation abundance vs DMSO median, subpopulation auxotrophic for H; higher = larger share of this subpopulation than in DMSO controls; settings: 10 µM; 24 h; SM minimal medium; subpopulation (auxotrophy): H
In short: as §1

[6] = test system: Saccharomyces cerevisiae BY4741 SeMeCo community; experiment: z-score of subpopulation abundance vs DMSO median, subpopulation auxotrophic for LU; higher = larger share of this subpopulation than in DMSO controls; settings: 10 µM; 24 h; SM minimal medium; subpopulation (auxotrophy): LU
In short: as §1

[7] = test system: Saccharomyces cerevisiae BY4741 SeMeCo community; experiment: z-score of subpopulation abundance vs DMSO median, subpopulation auxotrophic for LM; higher = larger share of this subpopulation than in DMSO controls; settings: 10 µM; 24 h; SM minimal medium; subpopulation (auxotrophy): LM
In short: as §1

[8] = test system: Saccharomyces cerevisiae BY4741 SeMeCo community; experiment: z-score of subpopulation abundance vs DMSO median, subpopulation auxotrophic for HM; higher = larger share of this subpopulation than in DMSO controls; settings: 10 µM; 24 h; SM minimal medium; subpopulation (auxotrophy): HM
In short: as §1

[9] = test system: Saccharomyces cerevisiae BY4741 SeMeCo community; experiment: z-score of subpopulation abundance vs DMSO median, subpopulation auxotrophic for HU; higher = larger share of this subpopulation than in DMSO controls; settings: 10 µM; 24 h; SM minimal medium; subpopulation (auxotrophy): HU
In short: as §1

[10] = test system: Saccharomyces cerevisiae BY4741 SeMeCo community; experiment: z-score of subpopulation abundance vs DMSO median, subpopulation auxotrophic for UM; higher = larger share of this subpopulation than in DMSO controls; settings: 10 µM; 24 h; SM minimal medium; subpopulation (auxotrophy): UM
In short: as §1

[11] = test system: Saccharomyces cerevisiae BY4741 SeMeCo community; experiment: z-score of subpopulation abundance vs DMSO median, subpopulation auxotrophic for HL; higher = larger share of this subpopulation than in DMSO controls; settings: 10 µM; 24 h; SM minimal medium; subpopulation (auxotrophy): HL
In short: as §1

[12] = test system: Saccharomyces cerevisiae BY4741 SeMeCo community; experiment: z-score of subpopulation abundance vs DMSO median, subpopulation auxotrophic for HLU; higher = larger share of this subpopulation than in DMSO controls; settings: 10 µM; 24 h; SM minimal medium; subpopulation (auxotrophy): HLU
In short: as §1

[13] = test system: Saccharomyces cerevisiae BY4741 SeMeCo community; experiment: z-score of subpopulation abundance vs DMSO median, subpopulation auxotrophic for HLM; higher = larger share of this subpopulation than in DMSO controls; settings: 10 µM; 24 h; SM minimal medium; subpopulation (auxotrophy): HLM
In short: as §1

[14] = test system: Saccharomyces cerevisiae BY4741 SeMeCo community; experiment: z-score of subpopulation abundance vs DMSO median, subpopulation auxotrophic for LUM; higher = larger share of this subpopulation than in DMSO controls; settings: 10 µM; 24 h; SM minimal medium; subpopulation (auxotrophy): LUM
In short: as §1

[15] = test system: Saccharomyces cerevisiae BY4741 SeMeCo community; experiment: z-score of subpopulation abundance vs DMSO median, subpopulation auxotrophic for HUM; higher = larger share of this subpopulation than in DMSO controls; settings: 10 µM; 24 h; SM minimal medium; subpopulation (auxotrophy): HUM
In short: as §1

[16] = test system: Saccharomyces cerevisiae BY4741 SeMeCo community; experiment: z-score of subpopulation abundance vs DMSO median, subpopulation auxotrophic for HLUM; higher = larger share of this subpopulation than in DMSO controls; settings: 10 µM; 24 h; SM minimal medium; subpopulation (auxotrophy): HLUM
In short: as §1

[17] = test system: Saccharomyces cerevisiae BY4741 SeMeCo community; experiment: z-score of subpopulation abundance vs DMSO median, subpopulation auxotrophic for M; higher = larger share of this subpopulation than in DMSO controls; settings: 10 µM; 24 h; SM minimal medium; subpopulation (auxotrophy): M
In short: as §1

Row | SMILES | mean cell size [1] | z-score of prototroph abundance [2] | z-score of subpopulation abundance [3] | z-score of subpopulation abundance [4] | z-score of subpopulation abundance [5] | z-score of subpopulation abundance [6] | z-score of subpopulation abundance [7] | z-score of subpopulation abundance [8] | z-score of subpopulation abundance [9] | z-score of subpopulation abundance [10] | z-score of subpopulation abundance [11] | z-score of subpopulation abundance [12] | z-score of subpopulation abundance [13] | z-score of subpopulation abundance [14] | z-score of subpopulation abundance [15] | z-score of subpopulation abundance [16] | z-score of subpopulation abundance [17]
1 | CC(=O)OCC(COC(C)=O)OC(C)=O [Triacetin] | 12.4 ± 0.15 | 0.21 | -0.06 | 0.01 | 0.22 | -0.81 | 0.2 | 0.03 | 0.55 | -0.42 | -0.02 | -1.12 | -0.57 | 0.32 | – | – | –
2 | OC[C@H]1O[C@H](OCC2O[C@@H](O)[C@H](O)[C@@H](O)[C@@H]2O)[C@H](O)[C@@H](O)[C@H]1O (stereo not given in full) [Melibiose] | 12.5 ± 0.29 | -0.13 | – | 0.61 | -0.36 | 0.81 | -0.85 | -0.15 | 0.74 | 0.56 | 0.32 | -0.58 | – | 0.14 | 0.46 | 1 | –
3 | Cc1cccc(N(C)C(=S)Oc2ccc3ccccc3c2)c1 [Tolnaftate] | – | 0.3 | -0.24 | -0.32 | -1.13 | -0.35 | -0.04 | -0.59 | -0.22 | -0.08 | -0.75 | -0.38 | -0.75 | -0.11 | – | -1.09 | –
4 | C[C@@H]1CN(c2c(F)c(N)c3c(=O)c(C(=O)O)cn(C4CC4)c3c2F)C[C@H](C)N1 [Sparfloxacin] | 12.38 ± 0.094 | – | 0.07 | -0.2 | – | -0.36 | 0.37 | -0.01 | – | -0.25 | -0.29 | – | -0.79 | – | -0.04 | -0.92 | -0.53
5 | COc1ccc(CN2CCN(C(c3ccc(F)cc3)c3ccc(F)cc3)CC2)c(OC)c1OC [Lomerizine 2HCl] | 12.443 ± 0.0032 | – | 0.3 | 0.28 | -0.09 | -0.08 | 0.33 | 0.78 | – | -0.33 | 0.04 | – | 0.32 | – | -0.52 | -0.64 | -0.52
6 | OC(Cn1cncn1)(Cn1cncn1)c1ccc(F)cc1F [Fluconazole] | 11.98 ± 0.059 | 2.13 | -0.88 | – | -2.16 | – | -0.76 | -1.78 | -1.49 | -0.52 | -1.18 | -1.51 | -1.07 | -0.64 | -1.16 | -1.38 | –
7 | CC1=C(C(=O)OC(C)C)C(c2cccc([N+](=O)[O-])c2)C(C(=O)OC2CN(C(c3ccccc3)c3ccccc3)C2)=C(N)N1 (stereo not given) [Azelnidipine] | 12.5 ± 0.34 | -0.48 | -0.9 | 0.39 | 0.22 | 0.86 | -0.63 | 0.77 | 1.39 | 0.01 | -0.34 | – | 0.09 | 0.01 | 0.26 | -0.49 | -0.27
8 | C[C@H]1COc2c(N3CCN(C)CC3)c(F)cc3c(=O)c(C(=O)O)cn1c23 [Levofloxacin hydrate] | 12.5 ± 0.29 | -1.38 | 1.32 | 0.27 | 0.26 | 1.73 | 1.34 | 0.64 | 0.77 | 0.61 | 0.74 | – | 0.07 | 1.66 | 0.55 | 0.84 | 0.54
9 | Cc1cc(CC(C)CC(C)(C)C)n(O)c(=O)c1 (stereo not given) [Piroctone Olamine] | 12 ± 0.34 | – | 1.41 | 1.32 | 3.62 | 2.47 | 6.65 | 24 | 31.8 | – | 14.6 | – | 39.5 | 16 | 30.2 | 16.6 | 0.45
10 | Nc1nc(/C(=C/CC(=O)O)C(=O)N[C@@H]2C(=O)N3C(C(=O)O)=CCS[C@H]23)cs1 [Ceftibuten dihydrate] | 12.6 ± 0.21 | 0.52 | 0.22 | -0.28 | -0.33 | -0.12 | 0.1 | -0.56 | -0.31 | -0.49 | -0.1 | – | 0.65 | 0.4 | -1.27 | 0.51 | 0.21
11 | CC[C@H]1OC(=O)[C@H](C)[C@@H](O[C@H]2C[C@@](C)(OC)[C@@H](O)[C@H](C)O2)[C@H](C)[C@@H](O[C@@H]2O[C@H](C)C[C@H](N(C)C)[C@H]2O)[C@](C)(O)C[C@@H](C)C(=O)[C@H](C)[C@H]2OC(=O)O[C@@]21C [Erythromycin Cyclocarbonate] | – | -1.17 | 1.01 | 0.09 | 2.08 | – | 0.55 | 0.9 | – | 0.58 | 1.2 | 0.3 | 0.52 | 0.8 | 0.96 | 0.39 | –
12 | CCOC(=O)C1=C(COCCN)NC(C)=C(C(=O)OC)C1c1ccccc1Cl (stereo not given) [Amlodipine Besylate] | 12.6 ± 0.18 | 2.4 | 2.94 | -6.89 | – | -6.85 | 6.36 | 4.12 | -7.3 | -8.17 | 4.37 | – | 5.98 | -4.74 | -6.15 | -1.58 | 5.2
13 | COc1ccc2[nH]c([S+]([O-])Cc3ncc(C)c(OC)c3C)nc2c1 (stereo not given) [Omeprazole Sodium] | 12.1 ± 0.19 | 0.8 | 0.3 | -1.22 | 1.92 | -0.12 | -0.57 | -0.21 | -0.78 | -1.63 | – | – | -0.14 | -0.98 | -0.81 | – | -0.71
14 | O=C(c1ccccc1)c1ccc2n1CCC2C(=O)O (stereo not given) [Ketorolac tromethamine salt] | – | – | – | -0.92 | 0.35 | – | – | -0.41 | – | -0.28 | -0.19 | -0.16 | -0.09 | -0.12 | -0.75 | -0.11 | –

— the supplement of paper PMC8975748
